Results reported in PubChem BioAssay (NCI).
The panel holds about 83,000 compounds, 20% with a hit somewhere; the sample as a whole holds those more often.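 Negative percent growth values reflect cell death: -40 means 40% of the cells present at the start died, and -100 means all died.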 Active and inactive are the calls of the source. Rule for the calls: active = growth percent below 10; inactive = the rest.

Legend:
Assay in all cases: NCI-60 one-dose screen, 48 h (100 = growth as untreated, 0 = no growth, -100 = all killed)
Conditions in all cases: 10 µM
DU-145 prostate = tested on: DU-145 prostate
K-562 leukemia = tested on: K-562 leukemia
MALME-3M melanoma = tested on: MALME-3M melanoma
MDA-MB-231 breast = tested on: MDA-MB-231 breast
SF-268 CNS = tested on: SF-268 CNS
SF-295 CNS = tested on: SF-295 CNS
SF-539 CNS = tested on: SF-539 CNS
UACC-257 melanoma = tested on: UACC-257 melanoma
M14 melanoma = tested on: M14 melanoma
RXF 393 renal = tested on: RXF 393 renal

Measured: growth

COc1ccc(/C=C(\C)[N+](=O)[O-])cc1OC
inactive: DU-145 prostate 18.6% | MDA-MB-231 breast 77.9% | SF-268 CNS 12% | SF-295 CNS 69% | SF-539 CNS 62.8%
active: K-562 leukemia -9.93% | MALME-3M melanoma -72.2% | UACC-257 melanoma -80.4% | M14 melanoma -41.9%

[Cl][Sn]([c]1ccccc1)([c]1ccccc1)[c]1ccccc1
active: DU-145 prostate -84.3% | K-562 leukemia 0.0368% | MALME-3M melanoma -64% | RXF 393 renal -81.5% | SF-268 CNS -79.2% | SF-295 CNS -62.1% | SF-539 CNS -89.5% | UACC-257 melanoma -93.9% | M14 melanoma -76%

O=C1C=Cc2ccccc2C1=O
inactive: DU-145 prostate 45.9% | K-562 leukemia 38.6% | MALME-3M melanoma 52.7% | MDA-MB-231 breast 67.1% | RXF 393 renal 46.5% | SF-268 CNS 87.8% | SF-295 CNS 94% | SF-539 CNS 76.7% | UACC-257 melanoma 75.9% | M14 melanoma 39.4%

COc1ccccc1[As]=[As]c1ccccc1OC (stereo not drawn)
active: DU-145 prostate -89.9% | K-562 leukemia 8.02% | MALME-3M melanoma -72.8% | MDA-MB-231 breast -83.2% | RXF 393 renal -99.5% | SF-268 CNS -82.9% | SF-295 CNS -86.4% | SF-539 CNS -91.4% | UACC-257 melanoma -95.5% | M14 melanoma -81.4%

CCCCCCCC[N+]12CN3CN(CN(C3)C1)C2
inactive: DU-145 prostate 101% | K-562 leukemia 124% | MALME-3M melanoma 98% | RXF 393 renal 105% | SF-268 CNS 95% | SF-295 CNS 95.6% | SF-539 CNS 92.7% | UACC-257 melanoma 98.9% | M14 melanoma 89.5%

CC(Cc1ccc2c(c1)OCO2)NN (stereo not drawn)
inactive: DU-145 prostate 113% | K-562 leukemia 82% | MALME-3M melanoma 97.2% | MDA-MB-231 breast 104% | RXF 393 renal 111% | SF-268 CNS 100% | SF-295 CNS 91% | SF-539 CNS 91.9% | M14 melanoma 96.7%

COc1cc(/C=C/[N+](=O)[O-])cc(OC)c1OC
active: DU-145 prostate 9.73% | K-562 leukemia 5.19% | MALME-3M melanoma -30.2% | SF-539 CNS -61.3% | UACC-257 melanoma -15.8% | M14 melanoma -6.32%
inactive: MDA-MB-231 breast 34% | SF-268 CNS 28.6% | SF-295 CNS 69%

Cc1ccc(NC(=O)CBr)cc1
inactive: DU-145 prostate 105% | K-562 leukemia 70.8% | MALME-3M melanoma 87.5% | MDA-MB-231 breast 95.1% | RXF 393 renal 102% | SF-268 CNS 104% | SF-295 CNS 103% | SF-539 CNS 111% | M14 melanoma 97.6%

O=[N+]([O-])/C=C\c1ccc2c(c1)OCO2
inactive: DU-145 prostate 88.7% | K-562 leukemia 78.2% | MDA-MB-231 breast 101% | RXF 393 renal 74.4% | SF-268 CNS 86.7% | SF-295 CNS 83.3% | SF-539 CNS 94.8% | UACC-257 melanoma 75% | M14 melanoma 76.6%
